# PubChem BioAssay AID493229 (Broad Institute, 2011)
# Results with a measured potency or affinity are listed apart. Results filed as inconclusive are left out. Activity calls are given as the source filed them. How the calls were made is not given here.
# Target: Protein RecA (Mycobacterium tuberculosis (strain ATCC 25618 / H37Rv)) (UniProt P9WHJ3)
# Experiment: Mycobacterium tuberculosis RecA intein splicing inhibitors, confirmatory dry powder dose response (AID 493229)
# Protein RecA (Mycobacterium tuberculosis (strain ATCC 25618 / H37Rv)), sequence (P9WHJ3 whole entry, looked up): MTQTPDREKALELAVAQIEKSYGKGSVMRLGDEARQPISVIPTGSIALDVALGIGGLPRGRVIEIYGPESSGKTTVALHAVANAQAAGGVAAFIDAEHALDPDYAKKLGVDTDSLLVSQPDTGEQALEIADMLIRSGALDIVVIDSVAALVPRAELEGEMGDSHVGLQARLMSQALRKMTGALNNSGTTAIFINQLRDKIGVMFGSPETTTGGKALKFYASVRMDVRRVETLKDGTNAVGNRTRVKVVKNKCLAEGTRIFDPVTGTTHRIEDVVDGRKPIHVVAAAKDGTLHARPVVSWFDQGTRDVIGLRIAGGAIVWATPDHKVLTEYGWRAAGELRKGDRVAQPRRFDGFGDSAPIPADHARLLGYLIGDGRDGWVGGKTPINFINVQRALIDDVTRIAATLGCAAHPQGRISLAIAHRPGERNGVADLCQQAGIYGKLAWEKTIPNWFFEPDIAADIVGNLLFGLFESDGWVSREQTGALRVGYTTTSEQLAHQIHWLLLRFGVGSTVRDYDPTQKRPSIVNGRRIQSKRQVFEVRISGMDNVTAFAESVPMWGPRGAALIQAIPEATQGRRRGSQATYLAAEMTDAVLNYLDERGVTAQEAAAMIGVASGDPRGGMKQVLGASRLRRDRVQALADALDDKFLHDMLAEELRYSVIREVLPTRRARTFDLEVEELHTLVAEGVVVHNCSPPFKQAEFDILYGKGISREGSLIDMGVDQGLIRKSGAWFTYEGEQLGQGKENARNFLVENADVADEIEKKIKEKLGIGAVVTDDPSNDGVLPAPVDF
smiles,measurement,value
Nc1cn(-c2ccccc2)nc1-c1ccc(F)cc1,outcome,inactive
